Molecules are shown by their SMILES. Results filed as inconclusive are left out. Activity calls are given as the source filed them. Calls come from the whole dose curve; as a rule, active = well fitted curve in the direction sought with a large enough effect; inconclusive = small, poorly fitted or top-dose-only effect, or another doubt; inactive = no such curve, though single readings can be large; an effect the other way counts as inactive or inconclusive.

Sequence of Ferritin light chain (Equus caballus) (P02791 2-175 limits assumed): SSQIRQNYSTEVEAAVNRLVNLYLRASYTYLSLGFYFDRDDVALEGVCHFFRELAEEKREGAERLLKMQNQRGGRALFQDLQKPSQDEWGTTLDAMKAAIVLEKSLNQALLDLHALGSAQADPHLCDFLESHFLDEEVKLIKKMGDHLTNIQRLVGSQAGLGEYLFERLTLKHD

One assay has as its target Ferritin light chain (Equus caballus) (UniProt P02791). Briefly: qHTS Validation Assay for Identification of Novel General Anesthetics (AID 2323). Note: % is set by controls: 0 for no effect and ±100 for the full control effect. Conditions: horse apoferritin, anesthetic-site fluorescent probe displacement; series mostly up to 76.9 µM; activity change, negative = inhibition: at the top concentration. The method, boiled down:
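Normalized fluorescence response, scaled between free 1-AMA and 1-AMA/apoferritin complex, fitted to a four-parameter Hill equation for concentration-effect values. Binding mix: 10 uM horse-spleen apoferritin, 50% saturated 1-AMA in PBS; read 380/535 nm after 10 min.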
Background: In qHTS, concentration-response curves come from the screen itself.
For the compound `CNC(=O)[C@H]1O[C@@H](n2cnc3c(NCc4cccc(I)c4)ncnc32)[C@H](O)[C@H]1O`, the “activity change, negative = inhibition” value was -11.8% (inactive). In the case of `CC(N)=NCCCC(N)C(=O)O` (stereo unspecified), the “activity change, negative = inhibition” value is 3.78% (inactive). On to `Cc1cn([C@H]2C[C@@H](N=[N+]=[N-])[C@@H](CO)O2)c(=O)[nH]c1=O`, for which the “activity change, negative = inhibition” value is -0.621% (inactive). As for `CN=C(N)NCCCC(N)C(=O)O` (stereo unspecified), the “activity change, negative = inhibition” value was -3.93% (inactive).

Turning to `COc1c2c(nc3ccccc13)OC(C(C)(O)CO)C2` (stereo unspecified), the “activity change, negative = inhibition” value was -1.5% (inactive). With `NCCC(=O)NCCc1cnc[nH]1`, the “activity change, negative = inhibition” value was -4.37% (inactive).

`O=C(Cc1ccc(Cl)c(Cl)c1)OCCN1CCCC1`: the “activity change, negative = inhibition” value is -5.85% (inactive).

As to `Cc1ccccc1N1CCN(S(=O)(=O)C[C@]23CCC(CC2NC(=O)[C@@H](N)CCS(C)(=O)=O)C3(C)C)CC1` (stereo partly specified), the “activity change, negative = inhibition” value was -14.8% (inactive). Regarding `NC(=O)C1=CN(C2OC(COP(=O)(O)OP(=O)(O)OC[C@H]3O[C@@H](n4cnc5c(N)ncnc54)[C@H](OP(=O)(O)O)[C@H]3O)C(O)C2O)C=CC1` (stereo partly specified), the “activity change, negative = inhibition” value was -16.4% (inactive). Regarding `CC(=O)[C@@]1(O)CC[C@H]2C3CCC4=CC(=O)CC[C@]4(C)C3CC[C@@]21C` (stereo partly specified), the “activity change, negative = inhibition” value is -9.33% (inactive).

For the compound `OC[C@H]1O[C@@H](n2cnc3c(NCCc4ccccc4)ncnc32)[C@H](O)[C@H]1O`, the “activity change, negative = inhibition” value is -10.8% (inactive). `CCCCCCCCCCCCCCC/C=C/[C@@H](O)[C@H](NC(=O)CCCCCCCCCCCCC)OC` (tested in a mixture with another compound): the “activity change, negative = inhibition” value was -1.07% (inactive). Same read-out and setting: to `CNc1ncnc2c1ncn2[C@@H]1O[C@H](CO)[C@H](O)[C@H]1O` belongs -3.89% (inactive). For `NCCNC(=O)c1ccc(Cl)cc1`, the “activity change, negative = inhibition” value was 8.73% (inactive). As for `NC(=NCCC[C@H](N)C(=O)O)NO`, the “activity change, negative = inhibition” value was 3.51% (inactive). As to `OC[C@H]1O[C@@H](n2cnc3c(Nc4ccccc4)ncnc32)[C@H](O)[C@H]1O`, the “activity change, negative = inhibition” value is -3.61% (inactive).

As to `N[C@H](Cc1ccc(O)c(O)c1)C(=O)O`, the “activity change, negative = inhibition” value was -6.02% (inactive). Take `Nc1nc(Nc2ccccc2)nc2c1ncn2[C@@H]1O[C@H](CO)[C@H](O)[C@H]1O`: the “activity change, negative = inhibition” value is -0.237% (inactive).

As to `NC(=S)c1ccc[n+]([C@@H]2O[C@@H](COP(=O)([O-])OP(=O)(O)OC[C@H]3O[C@@H](n4cnc5c(N)ncnc54)[C@H](OP(=O)(O)O)[C@H]3O)C(O)C2O)c1` (stereo partly specified), the “activity change, negative = inhibition” value is -4.59% (inactive).

As for `O=C(O)CC[C@H](NC(=O)c1ccccc1C(=O)O)C(=O)O`, the “activity change, negative = inhibition” value was -0.673% (inactive). Turning to `NCC1OC(O[C@@H]2[C@H](O)[C@@H](OC3C(O)C(N)CC(N)C3OC3OC(CO)C(O)C(O)C3N)O[C@@H]2CO)C(N)C(O)C1O` (stereo partly specified), the “activity change, negative = inhibition” value was -2.21% (inactive). With `COc1cc(=O)n(C)c2c(OCC(O)C(C)(C)O)cccc12` (stereo unspecified), the “activity change, negative = inhibition” value is 4.98% (inactive). As for `C[C@]12CCC(=O)C=C1CC[C@@H]1C2[C@@H](O)C[C@@]2(C)[C@H]1CC[C@]2(O)C(=O)CO` (stereo partly specified), the “activity change, negative = inhibition” value was -2.85% (inactive). Turning to `CN1C(=O)CCC1c1cccnc1` (stereo unspecified), the “activity change, negative = inhibition” value was -5.26% (inactive). Consider `CC(=O)O[C@H]1C[C@@H]2CCC3C(CC[C@@]4(C)[C@H]3C[C@H]([N+]3(C)CCCCC3)[C@@H]4OC(C)=O)[C@@]2(C)C[C@@H]1[N+]1(C)CCCCC1` (stereo partly specified), for which the “activity change, negative = inhibition” value is -4.01% (inactive).

Regarding `N=C(N)SCCc1cccc(CCSC(=N)N)c1`, the “activity change, negative = inhibition” value is -5.34% (inactive).

The target of the next assay is ATP-dependent DNA helicase Q1 (Homo sapiens) (UniProt P46063). Kind of assay: qHTS Validation Assay for Inhibitors of RecQ-Like Dna Helicase 1 (RECQ1) (AID 2353).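 For activity change, negative = inhibition: plate controls were DMSO vehicle for no effect and enzyme-free control for full effect.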 Note: potency is the fitted concentration of half-maximal effect. Conditions: recombinant RECQ1 helicase DNA unwinding assay; series mostly up to 25.6 µM; activity change, negative = inhibition: at the top concentration. The method, boiled down: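 RECQ1T1 50 nM; forked duplex (20 bp + 30-nt ss tails) 200 nM, ATP 2 mM final; pH 8.0, 2 mM MgCl2, 2.5 ug/ml poly(dI-dC); 15 min compound preincubation; discontinuous kinetic read over 2 h at RT.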
Sequence of ATP-dependent DNA helicase Q1 (Homo sapiens) (P46063 whole entry, looked up): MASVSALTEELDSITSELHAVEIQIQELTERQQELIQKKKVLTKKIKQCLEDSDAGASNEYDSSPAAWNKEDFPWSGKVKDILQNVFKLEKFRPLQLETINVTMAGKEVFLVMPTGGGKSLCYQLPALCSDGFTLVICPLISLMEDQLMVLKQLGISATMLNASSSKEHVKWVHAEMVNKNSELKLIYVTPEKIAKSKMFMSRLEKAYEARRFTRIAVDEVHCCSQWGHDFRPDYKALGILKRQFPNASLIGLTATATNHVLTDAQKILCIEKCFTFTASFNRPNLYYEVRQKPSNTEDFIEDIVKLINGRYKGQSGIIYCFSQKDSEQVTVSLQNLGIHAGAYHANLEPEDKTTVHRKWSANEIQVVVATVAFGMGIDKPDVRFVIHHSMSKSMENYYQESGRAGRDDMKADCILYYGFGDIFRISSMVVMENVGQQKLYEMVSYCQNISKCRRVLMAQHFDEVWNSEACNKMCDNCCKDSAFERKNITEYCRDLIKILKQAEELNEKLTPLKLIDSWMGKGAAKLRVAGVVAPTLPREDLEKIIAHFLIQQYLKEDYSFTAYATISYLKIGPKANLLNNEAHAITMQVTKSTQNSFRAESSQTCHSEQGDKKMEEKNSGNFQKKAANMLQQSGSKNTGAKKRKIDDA
Turning to `CNC(=O)[C@H]1O[C@@H](n2cnc3c(NCc4cccc(I)c4)ncnc32)[C@H](O)[C@H]1O`, the “activity change, negative = inhibition” value is 4.93% (inactive).

For the compound `CC(N)=NCCCC(N)C(=O)O` (stereo unspecified), the “activity change, negative = inhibition” value is 0.204% (inactive). For the compound `Cc1cn([C@H]2C[C@@H](N=[N+]=[N-])[C@@H](CO)O2)c(=O)[nH]c1=O`, the “activity change, negative = inhibition” value is -1.07% (inactive). `N.N.N.N.N.N.N.N.N.N.N.N.N.N.O.O.[Cl-].[Cl-].[Cl-].[Cl-].[Cl-].[Cl-].[Ru].[Ru].[Ru]`: the Potency was 4.47 µM (active). Regarding `CN=C(N)NCCCC(N)C(=O)O` (stereo unspecified), the “activity change, negative = inhibition” value was -5.2% (inactive). Turning to `COc1c2c(nc3ccccc13)OC(C(C)(O)CO)C2` (stereo unspecified), the “activity change, negative = inhibition” value was -0.636% (inactive). Take `CN1C2CC(OC(=O)C(CO)c3ccccc3)CC1C1OC12` (stereo unspecified): the “activity change, negative = inhibition” value was 3.52% (inactive). For the compound `CC(C)C1NC(=O)[C@H](CCCCN)NC(=O)[C@@H](Cc2c[nH]c3ccccc23)NC(=O)[C@H](Cc2ccc(O)cc2)NC(=O)[C@H](C)N(C)C(=O)[C@H](Cc2ccccc2)NC1=O` (stereo partly specified), the “activity change, negative = inhibition” value is -1.91% (inactive). As for `NCCC(=O)NCCc1cnc[nH]1`, the “activity change, negative = inhibition” value was -0.826% (inactive). On the same count and under the same terms, as for `O=C(Cc1ccc(Cl)c(Cl)c1)OCCN1CCCC1`, the figure is 1.31% (inactive); as for `Cc1ccccc1N1CCN(S(=O)(=O)C[C@]23CCC(CC2NC(=O)[C@@H](N)CCS(C)(=O)=O)C3(C)C)CC1` (stereo partly specified), 0.859% (inactive); as for `NC(=O)C1=CN(C2OC(COP(=O)(O)OP(=O)(O)OC[C@H]3O[C@@H](n4cnc5c(N)ncnc54)[C@H](OP(=O)(O)O)[C@H]3O)C(O)C2O)C=CC1` (stereo partly specified), 0.0967% (inactive).

Take `CC(=O)[C@@]1(O)CC[C@H]2C3CCC4=CC(=O)CC[C@]4(C)C3CC[C@@]21C` (stereo partly specified): the “activity change, negative = inhibition” value was -1.05% (inactive). Take `OC[C@H]1O[C@@H](n2cnc3c(NCCc4ccccc4)ncnc32)[C@H](O)[C@H]1O`: the “activity change, negative = inhibition” value is -1.05% (inactive). On to `CCCCCCCCCCCCCCC/C=C/[C@@H](O)[C@H](NC(=O)CCCCCCCCCCCCC)OC` (tested in a mixture with another compound), for which the “activity change, negative = inhibition” value was -7.44% (inactive). Turning to `CNc1ncnc2c1ncn2[C@@H]1O[C@H](CO)[C@H](O)[C@H]1O`, the “activity change, negative = inhibition” value was -1.11% (inactive). On to `NCCNC(=O)c1ccc(Cl)cc1`, for which the “activity change, negative = inhibition” value was -2.51% (inactive). With `NC(=NCCC[C@H](N)C(=O)O)NO`, the “activity change, negative = inhibition” value is -0.711% (inactive). Turning to `OC[C@H]1O[C@@H](n2cnc3c(Nc4ccccc4)ncnc32)[C@H](O)[C@H]1O`, the “activity change, negative = inhibition” value is -0.958% (inactive). The same measure, in the same setting: as for `N[C@H](Cc1ccc(O)c(O)c1)C(=O)O`, the figure is -9.83% (inactive); as for `Nc1nc(Nc2ccccc2)nc2c1ncn2[C@@H]1O[C@H](CO)[C@H](O)[C@H]1O`, 3.65% (inactive); as for `NC(=S)c1ccc[n+]([C@@H]2O[C@@H](COP(=O)([O-])OP(=O)(O)OC[C@H]3O[C@@H](n4cnc5c(N)ncnc54)[C@H](OP(=O)(O)O)[C@H]3O)C(O)C2O)c1` (stereo partly specified), -3.13% (inactive).

Take `O=C(O)CC[C@H](NC(=O)c1ccccc1C(=O)O)C(=O)O`: the “activity change, negative = inhibition” value was -3.2% (inactive). On to `NCC1OC(O[C@@H]2[C@H](O)[C@@H](OC3C(O)C(N)CC(N)C3OC3OC(CO)C(O)C(O)C3N)O[C@@H]2CO)C(N)C(O)C1O` (stereo partly specified), for which the “activity change, negative = inhibition” value is 0.931% (inactive).

`COc1cc(=O)n(C)c2c(OCC(O)C(C)(C)O)cccc12` (stereo unspecified): the “activity change, negative = inhibition” value was 2.32% (inactive).

Turning to `C[C@]12CCC(=O)C=C1CC[C@@H]1C2[C@@H](O)C[C@@]2(C)[C@H]1CC[C@]2(O)C(=O)CO` (stereo partly specified), the “activity change, negative = inhibition” value was -0.188% (inactive). As to `CN1C(=O)CCC1c1cccnc1` (stereo unspecified), the “activity change, negative = inhibition” value was 3.43% (inactive). As for `CC(=O)O[C@H]1C[C@@H]2CCC3C(CC[C@@]4(C)[C@H]3C[C@H]([N+]3(C)CCCCC3)[C@@H]4OC(C)=O)[C@@]2(C)C[C@@H]1[N+]1(C)CCCCC1` (stereo partly specified), the “activity change, negative = inhibition” value was 26.1% (inactive). Consider `N=C(N)SCCc1cccc(CCSC(=N)N)c1`, for which the “activity change, negative = inhibition” value was 3.87% (inactive). As for `Nc1nc(SCc2ccc([N+](=O)[O-])cc2)c2ncn([C@@H]3O[C@H](CO)[C@H](O)[C@H]3O)c2n1`, the “activity change, negative = inhibition” value is -1.62% (inactive).

(Values after PubChem BioAssay (NCATS).)
